This is an account of results in PubChem BioAssay (EPA / NIEHS).

Results filed as inconclusive are left out. The source made the active and inactive calls. The calls were made as follows: active = hit-call score of the fitted dose curve at least 0.9, where 1 is the maximum; inconclusive = response in the unintended direction; inactive = score below 0.9. Peptide text beside a SMILES is read from it.

human RAR-related Orphan Receptor beta (RORb), RORB (gene 6096), sequence (Q92753 whole entry, looked up): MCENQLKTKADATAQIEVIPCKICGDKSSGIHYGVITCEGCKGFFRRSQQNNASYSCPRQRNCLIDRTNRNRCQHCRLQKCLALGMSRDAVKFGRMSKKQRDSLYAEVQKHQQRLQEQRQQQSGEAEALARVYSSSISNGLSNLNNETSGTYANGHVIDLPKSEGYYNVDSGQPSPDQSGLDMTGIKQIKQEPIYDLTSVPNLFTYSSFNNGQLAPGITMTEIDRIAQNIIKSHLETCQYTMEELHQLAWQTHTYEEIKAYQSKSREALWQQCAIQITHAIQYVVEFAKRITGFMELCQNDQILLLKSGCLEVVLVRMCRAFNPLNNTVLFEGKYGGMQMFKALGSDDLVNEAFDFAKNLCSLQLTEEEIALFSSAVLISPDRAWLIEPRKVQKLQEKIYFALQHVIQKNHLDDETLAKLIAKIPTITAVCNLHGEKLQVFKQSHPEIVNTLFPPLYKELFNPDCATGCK

This assay has as its target human RAR-related Orphan Receptor beta (RORb), RORB (gene 6096) (UniProt Q92753). Briefly: ATG_RORb_TRANS: Attagene TRANS-FACTORIAL HepG2 Assay for human RAR-related Orphan Receptor beta (RORb) (AID 2283010). How it is done: ATG_TRANS is a cell-based, multiplexed-readout assay that uses HepG2, a human liver cell line, with measurements taken at 24 hours after chemical dosing in a 24-well plate.ATG_RORb_TRANS is one of 30 assay component(s) measured or calculated from the ATG_TRANS assay. It is designed to make measurements of mRNA induction, a form of inducible reporter, as detected with fluorescence intensity signals by Reverse transcription polymerase chain reaction (RT-PCR) and Capillary electrophoresis technology.Data from the assay component ATG_RORb_TRANS was analyzed into 1 assay endpoint. This assay endpoint, ATG_RORb_TRANS, was analyzed in the positive analysis fitting direction relative to DMSO as the negative control and baseline of activity. Using a type of inducible reporter, measures of mRNA for gain-of-signal activity can be used to understand the reporter gene at the transcription factor-level as they relate to the gene RORB. Furthermore, this assay endpoint can be referred to as a primary readout, because this assay has produced multiple assay endpoints where this one serves a reporter gene function. To generalize the intended target to other relatable targets, this assay endpoint is annotated to the nuclear receptor intended target family, where the subfamily is orphan.
Human liver HepG2 cells are transiently transfected with multiple reporter transcription units (MRTUs) in 6-well plates using FuGene 6 reagent (Roche; 3 ml FuGene/1 mg DNA). The MRTU constructs are regulated by a cis-regulating element (promoter). […] A major difference between the CIS and TRANS system is that in CIS activities of endogenous TFs are measured, whereas the TRANS assay evaluates changes in activities of exogenous, chimeric NR-Gal4 proteins. […] At the end of 24 hour incubation, total RNA was isolated using TriZol reagent (Invitrogen). The isolated RNA is then reverse-transcribed using oligo(dT) primer and Mo-MLV reverse transcriptase (Invitrogen) with DNAse I (Ambion) treatment for 30 min. The one-tenth of the produced cDNA was amplified by PCR using Taq DNA polymerase (Invitrogen) and two reporter sequence-specific primers. The PCR products were fluorescently labeled by primer extension with 6-arboxyfluorescein (6-FAM) 5'-labeled reporter sequence-specific primer (2 min at 95 C, 20 s at 68 C and 10 min at 72 C) and these products were digested with 5U of HpaI (New England Biolabs) for 2h at 37 C. The fragments were purified using Qiaquick PCR columns (Qiagen), analyzed on an ABI 3130xL genetic analyzer (Applied Biosystems) with peak positions identified by using a set of X-rhodamine (ROX)-labeled MapMarker1000 molecular weight standards (BioVentures). The raw capillary electrophoresis data was processed using Attagraph software (Attagene).
As to `C=C[C@@]1(C)CC(=O)[C@]2(O)[C@@]3(C)[C@@H](O)CCC(C)(C)[C@@H]3[C@H](O)[C@H](OC(C)=O)[C@@]2(C)O1`, the compound was classed as inactive.

Consider `CC(C)(c1ccccc1)c1ccc(Nc2ccc(C(C)(C)c3ccccc3)cc2)cc1`, for which the compound was called inactive.

On to `CC(=O)c1ccccc1O`, for which the result was inactive.

For `COC(=O)c1ccc(C(=O)OC)c(C(=O)OC)c1`, the result was inactive.

Regarding `N#CC1(N)CCCCC1`, the outcome was inactive.

With `CCCC(C)C(=O)OCC` (stereo not given), the compound was classed as inactive.

Turning to `Oc1ccc(/C=C/c2cc(O)cc(O)c2)cc1`, the call was inactive.

As to `CCCSSCCC`, the compound was classed as inactive.

For the compound `CC(C)CO`, the compound was classed as inactive.

Turning to `CC(=O)OC1CCCCC1`, the compound was called inactive.

`CCCCCCCC(=O)OCC(COC(=O)CCCCCCC)OC(=O)CCCCCCC`: the compound was called inactive.

As for `c1ccc2cnccc2c1`, the outcome was inactive.

Regarding `CC1(C)C(=O)N(CO)C(=O)N1CO`, the compound was classed as inactive.

Take `CCCCCCCCCCCCCc1ccccc1`: the result was inactive.

On to `CC(C)(O)Cc1ccccc1`, for which the call was inactive.

`CCCCNC(=S)NCCCC`: the compound was called inactive.

In the case of `CCOC(=O)/C=C\C(=O)OCC`, the compound was classed as inactive.

For `CC(CC(C)C)=NO`, the compound was classed as inactive.

As to `Cc1c(Cl)cccc1Cl`, the result was inactive.

Consider `CC/C=C\CCOC(=O)c1ccccc1O`, for which the outcome was inactive.

Turning to `N=C1C=CC(=C(c2ccc(N)cc2)c2ccc(N)cc2)C=C1`, the compound was called inactive.

For `CCCCC(=O)O`, the result was inactive.

Consider `Cn1cccc1`, for which the result was inactive.

Take `O=C(C=Cc1ccccc1)OCCc1ccccc1`: the call was inactive.

As to `C=CCCCCCCCCC=O`, the compound was classed as inactive.

Take `CC(C)c1cccc(C(C)C)c1N`: the compound was classed as inactive.

For the compound `OCCCc1ccccc1`, the compound was called inactive.

Turning to `CCCCCC(=O)OCC`, the compound was classed as inactive.

Consider `CC(c1cc(C(C)(C)C)cc(C(C)(C)C)c1O)c1cc(C(C)(C)C)cc(C(C)(C)C)c1O`, for which the call was inactive.

In the case of `COC(=O)[C@H](Cc1ccccc1)NC(=O)[C@@H](N)CC(=O)O` (H-Asp-Phe-OMe), the call was inactive.

As to `CC(C)(CO)C(O)C(=O)NCCCO` (stereo not given), the compound was called inactive.

For `CCCCCCOC(=O)CCCCC(=O)OCCCCCC`, the call was inactive.

For the compound `CC1C(C)(C)C2=C(C(=O)CCC2)C1(C)C` (stereo not given), the compound was classed as inactive.

Turning to `CCCc1ccc(O)c(OC)c1`, the outcome was inactive.

As to `CCC(C)C(=O)OC` (stereo not given), the result was inactive.

For the compound `CC(=O)c1ccc(S(=O)(=O)NC(=O)NC2CCCCC2)cc1`, the call was inactive.

On to `CC(C)OC(=O)c1ccccc1`, for which the result was inactive.

In the case of `c1ccc2c(c1)[nH]c1ccccc12`, the compound was called inactive.

As for `CC1=CC=C(C(C)C)CC1`, the compound was classed as inactive.

On to `CO[Si](CCCS)(OC)OC`, for which the outcome was inactive.
